PubChem BioAssay AID1159580 (chemical genetic matrix, 2015)
Values joined by “and” are separate entries in the source; they are usually repeats but may differ in a detail not shown here. Identical values can stand only once. The whole screen tested about 5,500 compounds, of which about 2,000 (36%) were called active. Not shown: some 18% with an inconclusive outcome. No stated cut-off is given here; in the data, active means normalized growth mostly below about 0.91 (no sharp cut-off); inconclusive means no clear call, values can overlap the other calls; inactive means mostly above about 0.92. Some of the results follow.

Assay: chemical genetic growth profiling, strain panel (AID 1159580);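 further: tested at 20 µM; growth read once vehicle control cultures reached saturation at 30 °C; 1 = growth at the plate median or of vehicle wells; lower values mean less growth of the strain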
Conditions: S. cerevisiae deletion strains, growth OD

Measured: normalized growth

CC(NC(C)(C)C)C(=O)c1cccc(Cl)c1 (stereo not given)
inactive: locus YAL013W, strain DEP1, active compounds read low 1.01 | locus YAL021C, strain ccr4, active compounds read low 1.02 | locus YAL026C, strain drs2, active compounds read low 1 | locus YAL030W, strain snc1, active compounds read low 0.998 | locus YAL040C, strain CLN3, active compounds read low 0.958 | locus YBL061C, strain skt5, active compounds read low 0.993 | locus YBR009C, strain hhf1, active compounds read low 1 | locus YBR021W, strain FUR4, active compounds read low 0.995 | locus YBR023C, strain chs3, active compounds read low 0.996 | locus YBR171W, strain sec66, active compounds read low 0.996 | locus YBR229C, strain ROT2, active compounds read low 1 | locus YBR231C, strain swc5, active compounds read low 1 | locus YBR279W, strain paf1, active compounds read low 0.998 | locus YCL011C, strain gbp2, active compounds read low 1 | locus YCL016C, strain dcc1, active compounds read low 0.995 | locus YCL029C, strain bik1, active compounds read low 1.05 | locus YCL061C, strain MRC1, active compounds read low 0.994 | locus YCL069W, strain vba3, active compounds read low 0.994 | locus YCR088W, strain abp1, active compounds read low 1 | locus YDL005C, strain med2, active compounds read low 0.993 | locus YDL035C, strain GPR1, active compounds read low 1.01 | locus YDL040C, strain nat1, active compounds read low 0.994 | locus YDL074C, strain BRE1, active compounds read low 0.988 | locus YDL101C, strain DUN1, active compounds read low 1.02 | locus YDL134C, strain PPH21, active compounds read low 1 | locus YDL185W, strain tfp1, active compounds read low 1.02 | locus YDL192W, strain arf1, active compounds read low 1.03 | locus YDR001C, strain nth1, active compounds read low 1.01 | locus YDR069C, strain doa4, active compounds read low 1 | locus YDR101C, strain arx1, active compounds read low 1.03 | locus YDR137W, strain rgp1, active compounds read low 1 | locus YDR150W, strain NUM1, active compounds read low 1.01 and 0.976 | locus YDR159W, strain sac3, active compounds read low 0.997 | locus YDR162C, strain NBP2, active compounds read low 1.01 | locus YDR195W, strain ref2 0.989 | locus YDR297W, strain sur2, active compounds read low 1 | locus YDR318W, strain mcm21, active compounds read low 1.02 | locus YDR334W, strain swr1, active compounds read low 0.986 | locus YDR335W, strain msn5, active compounds read low 1 | locus YDR363W, strain ESC2, active compounds read low 1.02 | locus YDR388W, active compounds read low 1.02 | locus YDR392W, strain spt3, active compounds read low 0.978 | locus YDR502C, strain sam2, active compounds read low 1.04 | locus YEL003W, strain gim4, active compounds read low 1 | locus YEL037C, strain rad23, active compounds read low 1 | locus YEL061C, strain CIN8 (second series), active compounds read low 1 | locus YEL061C, strain CIN8, active compounds read low 1.01 | locus YER002W, strain NOP16, active compounds read low 0.979 | locus YER015W, strain faa2, active compounds read low 1 | locus YER016W, strain bim1, active compounds read low 1 | locus YER110C, active compounds read low 1.05 | locus YER111C, strain swi4, active compounds read low 0.987 | locus YER155C, strain BEM2 (second series), active compounds read low 1.01 | locus YER155C, strain BEM2, active compounds read low 1 | locus YER167W, strain BCK2, active compounds read low 1.01 | locus YFR010W, strain ubp6, active compounds read low 1 | locus YGL078C, strain dbp3, active compounds read low 1 | locus YGL086W, strain mad1, active compounds read low 1 | locus YGL167C, strain pmr1, active compounds read low 0.991 | locus YGL173C, strain kem1, active compounds read low 0.977 | locus YGL227W, strain vid30, active compounds read low 0.992 | locus YGL240W, strain doc1, active compounds read low 1.02 | locus YGL248W, strain PDE1, active compounds read low 1.01 | locus YGL253W, strain hxk2, active compounds read low 0.992 | locus YGR078C, strain PAC10, active compounds read low 1.01 | locus YGR135W, strain pre9, active compounds read low 1.02 | locus YGR229C, strain SMI1, active compounds read low 0.999 | locus YGR252W, strain gcn5, active compounds read low 0.989 | locus YHR013C, strain ard1, active compounds read low 0.976 | locus YHR027C, strain rpn1, active compounds read low 0.996 | locus YHR030C, strain SLT2, active compounds read low 1.01 and 1 | locus YHR079C, strain IRE1 (second series), active compounds read low 1.02 | locus YHR079C, strain IRE1, active compounds read low 0.999 | locus YHR094C, strain hxt1, active compounds read low 1.02 | locus YHR129C, strain ARP1, active compounds read low 1.02 | locus YHR142W, strain chs7, active compounds read low 1 | locus YHR200W, strain rpn10, active compounds read low 1.02 | locus YIL066C, strain RNR3, active compounds read low 1.01 | locus YIL073C, strain SPO22, active compounds read low 1.07 | locus YIL125W, strain kgd1, active compounds read low 1.02 | locus YIR030C, strain dcg1, active compounds read low 1.04 | locus YJL092W, strain hpr5, active compounds read low 0.995 | locus YJL095W, strain BCK1 (second series), active compounds read low 0.997 | locus YJL095W, strain BCK1, active compounds read low 1.01 and 0.995 | locus YJL115W, strain asf1, active compounds read low 0.996 | locus YJL129C, strain trk1, active compounds read low 1.01 | locus YJL134W, strain LCB3, active compounds read low 1.01 | locus YJL154C, strain vps35, active compounds read low 1.01 | locus YJL164C, strain tpk1, active compounds read low 1 | locus YJL166W, strain qcr8, active compounds read low 0.993 | locus YJL168C, strain set2, active compounds read low 1.02 | locus YJL187C, strain SWE1 (second series), active compounds read low 1.02 | locus YJL187C, strain SWE1, active compounds read low 0.996 | locus YJR043C, strain POL32, active compounds read low 1 | locus YJR066W, strain TOR1, active compounds read low 0.969
